# Assay results taken from ChEMBL document CHEMBL4888484, “Replenishing the malaria drug discovery pipeline: Screening and hit evaluation of the MMV Hit Generation Library 1 (HGL1) against asexual blood stage Plasmodium falciparum ,using a nano luciferase reporter read-out” (2022).
# The campaign covered roughly 4,800 compounds. About 410 (8.5%) showed an effect of 50% or more. The list comes from a sample in which strong results are over-represented; it also holds similar structures and randomly drawn compounds.
# System: Plasmodium falciparum
# Test: Confirmatory screen in NF54 pLDH assay, in single point, at 2uM, 72h
# Format: functional, Erythrocyte
# Conditions: timepoint 72 hour
row,SMILES,% Inhibition [%]
1,CCO[C@@]1(c2ccccc2)NC(=O)c2cc3c(cc21)OCCO3,-18
2,NC(=O)C1CCN(CCC(=O)N2CCc3cc4ccc3[C@@H]2c2cccc(c2)OCCCNC(=O)c2cc(ccc2O)O4)CC1,93
3,O=S(=O)(c1ccccc1C(F)(F)F)N1CC[C@]2(CCN(c3cccnc3)C2)C1,10
4,O=C(Nc1ccc2c(c1)CNCC2)C1CC1c1ccc(F)c(F)c1 (centres undefined),15
5,COc1ccc(CCN[C@@H]2c3ccccc3C(=O)N2C2CCCCC2)cc1OC,10
6,FC(F)(F)c1nnc(NCc2cncs2)s1,-7
7,CC(C)c1nc(CN(C)[C@@H](C)C(=O)Nc2nccs2)cs1,23
8,O=C(COc1ccccc1)Nc1ccc2c(c1)C(O)=Nc1cccnc1O2,64
9,O=C(N[C@@H](N1CCCCC1)C(Cl)(Cl)Cl)c1ccc(Cl)cc1,0
10,CC[C@@](C)(C(=O)NC1CCCC1)N(Cc1ccco1)C(=O)c1ccc2c(c1)OCO2,-9
11,CC1(C)CCC(Nc2ccc(C(N)=O)nn2)CC1,92
12,Cc1cc(CS(=O)(=O)[C@@H](C)C(=O)NCC(C)C)on1,12
13,COc1ccc(NC(=O)CCC(=O)NCc2ccco2)cc1,15
14,CCOC(=O)c1nc(-c2cccnc2)cs1,-8
15,O=C(CN1CCOCC1)Nc1ccc(N2CCOCC2)c(F)c1,-8
16,Cc1cc(C(=O)Nc2ccc3ccccc3c2)co1,-3
17,Cc1ccc(C2=C[C@@H](c3ccc(Cl)cc3)n3nc(NC(=O)c4ccccc4)nc3N2)cc1,90
18,Cc1cc(=O)[nH]c(N2CCCCCC2)n1,8
19,Cc1ccc(-c2ccnc3c(C(=O)N4CCOCC4)cnn23)cc1C,2
20,Oc1nc(-c2cccc(C(F)(F)F)c2)sc1-c1ccccc1,2
21,C[C@@H](C(=O)Nc1ncc[nH]1)c1ccc2c(c1)[nH]c1ccc(Cl)cc12,16
22,Cc1cc(NCCc2nccn2C)ncn1,-4
23,c1csc(CNC2CCCCCCC2)c1,-2
24,CC(C)c1ccc2ncnc(N[C@H]3CCc4[nH]cnc4C3)c2c1,101
25,CCNS(=O)(=O)c1cc(C)ccc1C,8
26,CCOC(=O)c1nc[nH]c1-n1nc(C)cc1C,7

row,SMILES,% Inhibition [%]
1,Cc1cc(-c2ccccc2)c(C#N)c(=O)n1C(=O)c1ccc(C#N)cc1,11
2,O=C(NCc1ccco1)c1ccc2c(c1)OCO2,-7
3,CN1CCC[C@H](C(=O)Nc2nc(C3CC3)cs2)C1,-2
4,Cc1ccccc1[C@H]1CCN(c2ccc(NC(=O)c3ccc(Cl)cc3)c(C(=O)O)c2)C1,-17
5,COc1nc(-c2cccc(C(=O)NCC3CCOCC3)c2)ncc1F,80
6,Cc1ccc(CN2CCS(=O)(=O)CC2)o1,-13
7,O=C(N[C@@H](CN1CCCC1)c1ccccc1)N1CCC(c2ccn[nH]2)CC1,43
8,Cc1ccnc2nc(C(=O)N(CC3CC3)CC(F)(F)F)nn12,10
9,CCOc1cc(C(=O)Nc2ccc3nc4c(c(Nc5ccc(OC)c(OC)c5)c3c2)CCCC4)cc(OCC)c1OCC,103
10,Cc1ccc(NC(=O)Nc2cc(C)ccc2N2CCCN(Cc3ccc(F)cc3)C2=O)cc1,30
11,O=c1[nH]nc2c(N3CC[C@H](NCc4ccc(F)cc4)C3)nccn12,11
12,CCOc1ccc(-c2cc(NC(=O)c3cc(-c4cccnc4)nc4ccccc34)on2)cc1OCC,98
13,CC(C)N(CCS(C)(=O)=O)C(=O)NCc1ccco1,10
14,Fc1ccc(COc2cccc(CNCCN3CCOCC3)c2)cc1,-3
15,O=C(NCC(F)(F)F)Nc1ccc(CO)cc1,3
16,Nc1nccnc1C(=O)Nc1c(-c2ccccc2)ncn1C1CC1,3
17,COc1ccc(S(=O)(=O)N2CCC(c3cc(N)on3)CC2)cc1Cl,40
18,O=C(CCNC(=O)C1CC1c1c(F)cccc1Cl)NC1CCS(=O)(=O)C1 (centres undefined),-19
19,CCCc1ccc(OCCNC(=O)C2CCCC2)cc1,3
20,O=C(Nc1ccncc1)c1nc(N2CCCC2)ncc1Br,-9
21,Cc1ccc(-c2ccnn2C)cc1NC(=O)[C@H]1CCCOC1,13
22,COc1ccc(C(=O)n2nc(Nc3ccccc3Cl)cc2Nc2ccccc2Cl)cc1,12
23,CCC(C)(C)N(C)C(=O)c1ccccc1Cl,-1
24,CC(C)(C)C(=O)/C(=N\OC(=O)Nc1ccc(Cl)cc1)n1cncn1,0
25,Oc1cc(-c2ccc(F)cc2)nn1-c1nc2ccccc2[nH]1,-11
26,COc1ccc(CN(Cc2ccncc2)CC2CCN(C3CCN(C)CC3)CC2)c(F)c1,93

row,SMILES,% Inhibition [%]
1,O=C(c1ccc2c(c1)OCO2)N1CCn2c1nc1ccccc12,3
2,CC(=O)Nc1ncc(Br)cc1C,3
3,COc1cc(C(=O)NC2CCCCC2)cc2occc12,0
4,Oc1nc(N2CCOC3(CCCC3)C2)ncc1F,53
5,c1cn2cnnc2c(N(CC2CC2)CC2CC2)n1,-5
6,COC(=O)c1cc(NC(=O)N2CCO[C@H](C(=O)OC)C2)c(F)cc1F,6
7,NS(=O)(=O)c1ccc(CCNc2nc(-c3ccccc3)nc3ccccc23)cc1,5
8,COc1cc(CNC2CCCCC2)cc(Br)c1OCc1ccccc1Cl,8
9,C[n+]1ccc(-c2ncc(-c3ccccc3)o2)c2ccccc21,62
10,COC(=O)c1ncn2c1C(=O)N(Cc1ccccc1OC)[C@](C)(C(=O)NC1CCCCC1)C2,11
11,COc1ccccc1CC(=O)N(c1nc(C)cs1)C1CC1,-8
12,COc1ccccc1C(=O)N1CCC([C@H](NC(=O)c2ccc3c(c2)OCO3)C(=O)NC(C)C)CC1,10
13,O=S(=O)(c1c(Cl)cccc1Cl)N1CCC[C@@H]1CN1CCCC1,8
14,O=c1c2ccccc2nc2cc(-c3ccc(O)cc3)c(-c3ccccc3)nn12,28
15,Cc1cccc(C(=O)Nc2nc3cc4sc(NC(=O)c5cccc(C)c5)nc4cc3s2)c1,-8
16,O=C(NCCCn1ncc2c(Cl)cccc21)C1CCC1,8
17,Cc1cc(C)c2nc(C)cc(Nc3ccc(O)cc3)c2c1,103
18,CCCN(CCC)CCN1C(=O)[C@@H]2C(C(=O)Nc3cc(Cl)cc(Cl)c3)[C@@H]3C=C[C@]2(O3)C1C(=O)NC1CCCCC1 (some centres undefined),50
19,CC(=O)NC1CN(C(=O)Nc2ccc(C(C)C)c(F)c2)C1,-11
20,CCOC(=O)Oc1c(OC)cc(C(=O)Nc2ccc3c(c2)sc(=O)n3C)cc1OC,15
21,CCN(CC)c1ccc(C(=O)C(F)(F)F)c(O)c1,0
22,NC1(c2noc([C@@H]3CCCO3)n2)CCCCCC1,13
23,CCCN1C(=O)c2ccccc2N2C(=O)CC[C@@]12C(=O)Nc1ccccc1,97
24,CCc1c(NC(=O)[C@@H](C)C2CC2)nnn1CCc1ccc(OC)cc1,12
25,Cc1nc(N2CCC(c3nc(-c4ccccc4)no3)CC2)c2c(C)noc2n1,9
26,CN1CCN(c2nc(O)c3c(n2)NC(=O)C[C@H]3c2c(F)cccc2F)CC1,0

row,SMILES,% Inhibition [%]
1,CC(C)N1CCC(NC(=O)NCC2CCCCCCC2)CC1,6
2,O=C(NC[C@H](O)c1ccc(Cl)s1)c1ccsc1,2
3,Cc1cc2n(n1)C(C(F)(F)F)CCN2C(=O)C(C)N1C(=O)C2CCCCC2C1=O (centres undefined),4
4,CCOc1ccc(-c2cc3c(=O)n(CCC(=O)N4CCCC4)ccn3n2)cc1,7
5,Cc1ccc(CNC(=O)[C@@H](C)C2CCOCC2)cc1C,7
6,c1ccc(-c2noc(-c3ccc(NC4CCCCC4)nn3)n2)cc1,60
7,N#Cc1ccc(O)c(NC(=O)c2snc(O)c2Cl)c1,-3
8,Cc1cccc(CNC(=O)NC2CCOC2c2ccc(Cl)cc2)n1 (centres undefined),-15
9,COc1ccc(NC(=O)N2CC[C@H](CC(=O)NCc3ccccc3)C2)cc1OC,-11
10,COc1ccc(NC(=O)C2=Cc3cc(Cl)cc(OC)c3OC=C2)cc1,-1
11,O=C1CCc2cc(N[C@@H](C(=O)N3CCCC3)c3ccccc3)ccc2N1,5
12,Cc1cc(C)cc(CN2CCCN(c3ccc(C)cc3NC(=O)Cc3ccc(F)cc3)C2=O)c1,13
13,Cn1c(C(C)(C)C)nc2cc(NC3CCC4(CC3)OCCO4)ccc21,-16
14,Cc1cc(C)cc(-c2cc3nc(C)cc(N4CCC(C(=O)Nc5ccc(C)c(Cl)c5)CC4)n3n2)c1,-12
15,Cn1n[n+](CC(=O)Nc2ccccc2Cl)c2ccccc21,3
16,Cc1cc(N)n(-c2nc(-c3ccccc3)cc(=O)[nH]2)n1,-1
17,O=C(CN1N=C(C(=O)Nc2ccccc2)CCC1=O)Nc1ccc(OC(F)(F)F)cc1,-8
18,CCC(C)(CC)[C@@](O)(C#CC[N+]1(Cc2ccccc2)CCCCC1)c1ccccc1,22
19,O=C(CCC(=O)Nc1cccnc1)NCc1ccc2c(c1)OCO2,6
20,CCOC(=O)C1CCC(CN(Cc2ccc(OC)cc2)S(=O)(=O)c2cc(C(=O)Nc3ccc(OCC)cc3)ccc2F)CC1 (centres undefined),6
21,c1ccc(Nc2nc(-c3ccccc3)cc(-c3ccccc3)n2)cc1,5
22,Cc1c(NC(=O)c2ccc(-c3cccc(F)c3)o2)cccc1-c1nc2ncccc2o1,-2
23,Cc1cc(CN2C(=O)N[C@@]3(CCCCc4ccccc43)C2=O)no1,6
24,Cc1nn(-c2ncccn2)c2c1[C@@H](c1ccccc1)CC(=O)N2,-15
25,CCc1ccc2ncc(C(=O)c3ccc(Cl)cc3)c(O)c2c1,1
26,O=C(N[C@H]1CCOC1=O)OCc1ccccc1,-4
